The values that follow come from ChEMBL document CHEMBL3988442, “University of Dundee, Small-Polar-MMV Screening Library” (2021).

Structures are written as SMILES. Hit rate of the full screen: of about 48,000 compounds, about 13,000 (27%) showed an effect of 50% or more. This is one part of the list.

In the assay the test system is Wolbachia pipientis. Nature of the assay: Anti-Wolbachia Cell-Based Screen. The format is functional. Details: scale not given: in the data most compounds retested in dose-response had high values. The settings on record: 5 µM.
As to `O=C(c1scc2c1OCCO2)N1CCC(Cc2cccc(CO)c2)C1` (configuration not stated), the “Percent Effect” value is -12.67%.
On to `CCn1nc2c(cc1=O)CN(CC(=O)Nc1nnc(C)s1)CC2`, for which the “Percent Effect” value was determined as 120.7%.
The value for `O=C(O)C(c1cccc2c1OCC2)N1CCC(N2CCSCC2)CC1` (configuration not stated) was 4.197%; that for `COC[C@@H]1CCCN1C(=O)c1cc(-c2cccc(OC)c2)n[nH]1` was -18.68%; that for `O=C(NCC(O)c1ccccc1C(F)(F)F)c1cccnc1` (configuration not stated) was -5.174%.
`CC(=O)NCC(=O)N(CCN1CCOCC1)Cc1ccco1`: the “Percent Effect” value is -7.485%.
The value for `CCCc1ccc(CN2C[C@H]3C(=O)N(CC4CC4)C[C@@]3(C(=O)O)C2)o1` was -18.71%; that for `CC(C)(C)CC(=O)NCCn1nc(C2CCNC2)c2cccnc21.Cl` (configuration not stated) was 117.2%; that for `O=C1NCCCCC1Sc1ccccc1F` (configuration not stated) was 86.32%.
For the compound `Brc1cccc(-c2noc(CN3CCOCC3)n2)c1`, the “Percent Effect” value was determined as 107.1%.
To `COCc1cc(C[C@@H]2CC[C@H](O)[C@@H](CN(CC(C)C)CC(C)C)O2)no1` belongs -3.447%; to `Cc1nccn1-c1ccc(CN2CC3C[C@@H](O)CN3C[C@@H]2C)cc1` (some centres not stated), 108%; to `COc1ccc(C)cc1-n1cnnc1C1CCOCC1`, 1.298%.
On to `COc1cc(CNCC2CNc3ccnn3C2)ccn1` (configuration not stated), for which the “Percent Effect” value amounted to 104.7%.
Consider `Cc1nn(C)c(N2CCOCC2)c1CNC1CCc2ccccc2C1` (configuration not stated), for which the “Percent Effect” value was -5.455%.
To `CCc1cnc(N)nc1NCCCN1CCCCC1CO` (configuration not stated) belongs 90.38%; to `CCCc1cc(C(=O)N2CCOC(c3nc(-c4cccs4)no3)C2)no1` (configuration not stated), 6.079%; to `Cc1ccc(CN(Cc2ccncc2)C2CC(C)(C)NC(C)(C)C2)o1.O=C(O)CC(O)(CC(=O)O)C(=O)O`, 117.7%.
In the case of `O=C(O)c1csc(S(=O)(=O)N2CCCc3ccc(F)cc32)c1`, the “Percent Effect” value was -8.72%.
To `Cc1ccc(C(=O)NS(=O)(=O)Cc2ccon2)c(C)c1` belongs -32.05%; to `COc1ccc(CN2CC[C@@H](O)[C@@H]2Cc2ccccc2)cc1.O=C(O)C(F)(F)F`, 17.99%; to `Cc1cc2n(n1)CC(CNC1CCN(C3CC3)CC1)CN2` (configuration not stated), -6.962%.
To `CN1CCN(S(=O)(=O)c2ccc3c(c2)CN(C(=O)C(C)(C)C)CC3)CC1` belongs -9.365%.
Turning to `COCC(=O)N1CCC(C(=O)N(C)CCCc2nccn2C)CC1`, the “Percent Effect” value came out at -11.58%.
Regarding `Cc1ccc(CC(NC(=O)CCS(C)(=O)=O)c2ccccn2)cc1` (configuration not stated), the “Percent Effect” value is -19.62%.
For `Nc1nccc(C2CN(Cc3ccc(-c4ccccc4C(=O)O)o3)C2)n1`, the “Percent Effect” value was 91.52%.
To `O=C(Cn1nc(-c2ccc(F)cc2)oc1=O)NCc1ccc(F)cc1` belongs -3.011%; to `CCS(=O)(=O)NC[C@]12COC[C@H]1CN(Cc1sccc1C)C2.O=C(O)C(F)(F)F`, -13.08%; to `O=C(N[C@@H]1CCNC[C@H]1O)c1ccc(O)c(Cl)c1`, 22.9%.
As for `Cn1cc(CN2CCC[C@]3(C(=O)O)CN(c4cnccn4)CC[C@@H]23)cn1`, the “Percent Effect” value worked out at -2.616%.
Consider `CCN(CC)CC[C@H]1CN(C(=O)NC2CCCCC2)CC[C@H]1CC(=O)O`, for which the “Percent Effect” value is on record as -0.6664%.
The value for `Cc1ccc2nc(C(=O)N3CC(c4cccnc4)C3)cn2c1` was 95.05%.
As for `Cc1cc(C)cc(N(C)S(=O)(=O)c2cc3c(c(C(=O)O)c2)OCCO3)c1`, the “Percent Effect” value is listed as -3.92%.
The value for `CC(=O)Nc1nc(C(=O)N2CCCC(c3cc(C)[nH]n3)C2)cs1` (configuration not stated) was -0.9316%; that for `CCCc1nc(C(=O)NCc2cccnc2-n2cncn2)cs1` was -5.546%; that for `COc1cccc(F)c1CN1CCC(c2nccc(C)n2)C1` (configuration not stated) was 140.3%.
Turning to `COc1ccc(C[C@H]2CN(c3nnc(C)s3)CC[C@@H]2OC)cc1.O=C(O)C(F)(F)F`, the “Percent Effect” value was 83.05%.
The value for `Cc1cccc(NC(=O)CN(C)C(=O)c2ccc(-n3cccc3)nc2)n1` was 6.082%; that for `O=C(c1ccc(-n2cnnc2)cc1)N1CCC(Nc2cccnn2)CC1` was 87.89%.
On to `Fc1ccc2c(c1)CCC2NCc1ccc(N2CCOCC2)cc1` (configuration not stated), for which the “Percent Effect” value is reported as -1.344%.
The value for `Cc1ccc(C)c(-c2csc(N)c2C#N)c1` was -0.8217%; that for `Fc1ccc(-c2cnc(CN3CCCC3Cn3cccn3)o2)cc1` (configuration not stated) was -6.963%; that for `CC1CCC(O)(Cn2ncnc2-c2cccc(C#N)c2)CC1` (configuration not stated) was -11.33%.
To `Cc1oc(-c2ccco2)nc1CN1CCc2cnc(C(C)C)nc2C1` belongs 92.73%.
The value for `Cc1cccc(-c2nc(CN3CCc4c(ncn4C)C3)no2)c1` was 5.431%; that for `CC(C)(O)CN1CCN(C(=O)c2sccc2C2CC2)CC1` was -8.363%; that for `COc1cc(N2CCC3(CC2)CCN(c2cccnc2)C3=O)ncn1.O=C(O)C(F)(F)F` was -8.044%.
In the case of `CC1CCCN(C(=O)c2ncncc2Cl)C1` (configuration not stated), the “Percent Effect” value is -8.48%.
As to `COc1ccccc1[C@@H]1CN(CC(=O)N2CCCCC2)C[C@H]1C(=O)O`, the “Percent Effect” value is -14.69%.
The value for `CCOc1cc(NC(=O)NCCn2cnnc2CC)ccc1C` was -0.5638%; that for `CS(=O)(=O)N1CCOC2(CCN(c3ncccn3)CC2)c2ccccc21` was -2.489%; that for `N#Cc1ccc(SCCCO)c(F)c1` was -3.443%.
For `CSCC(=O)N(C)Cc1noc(-c2ccccc2)n1`, the “Percent Effect” value was found to be 108.1%.
To `CN1CCCN(C[C@H]2C[C@H](CO)CN(Cc3cccnc3N)C2)CC1` belongs -5.741%.
To `Cc1cc(Br)ccc1C(=O)N(C)CCNS(C)(=O)=O` belongs -13.91%; to `CN(C)Cc1nn(C)c2c1CCN(S(=O)(=O)c1cccs1)C2`, 12.48%; to `CCOc1ccnc(N2CCCN(c3nc(C4CC4)ns3)CC2)n1`, -0.1352%.
On to `Cc1ccc(C(=O)NCC(C)Cn2ccnc2C)c(=O)[nH]1` (configuration not stated), for which the “Percent Effect” value is recorded as -21.01%.
Regarding `COc1ccc(-c2nc(CN3CCCC(OC)C3)c(C)o2)c(F)c1` (configuration not stated), the “Percent Effect” value is 6.893%.
The value for `CC1CCN(Cc2cc(=O)[nH]c(=O)[nH]2)CC1` was -40.44%; that for `CN(C)Cc1cc(=O)n2c(n1)CN(S(=O)(=O)C1CC1)CCC2.O=C(O)C(F)(F)F` was 96.54%.
The value for `CN(C)c1cc(C2CCCN(C(=O)c3noc4c3CCCC4)C2)ccn1` (configuration not stated) was 145.2%.
